For 2 sequences, binding signal results are on record in publication PMC7862700, “An all-to-all approach to the identification of sequence-specific readers for epigenetic DNA modifications on cytosine”.

Assay in all cases: DAPPL (digital affinity profiling via proximity ligation, sequencing); 10 mM Tris-HCl pH 7.5, 50 mM NaCl, 1 mM DTT, 4% glycerol, room temperature, 30 min; GST-TFs on glutathione beads, 16-mer random dsDNA library, 0.1% formaldehyde crosslink after washing; high values mean tight binding
Conditions in all cases: protein: recombinant; tags: N-terminal GST; dsDNA, one strand shown

One experiment addresses T1, ELK1 (Homo sapiens, UniProt P19419 1-428).
T1 sequence: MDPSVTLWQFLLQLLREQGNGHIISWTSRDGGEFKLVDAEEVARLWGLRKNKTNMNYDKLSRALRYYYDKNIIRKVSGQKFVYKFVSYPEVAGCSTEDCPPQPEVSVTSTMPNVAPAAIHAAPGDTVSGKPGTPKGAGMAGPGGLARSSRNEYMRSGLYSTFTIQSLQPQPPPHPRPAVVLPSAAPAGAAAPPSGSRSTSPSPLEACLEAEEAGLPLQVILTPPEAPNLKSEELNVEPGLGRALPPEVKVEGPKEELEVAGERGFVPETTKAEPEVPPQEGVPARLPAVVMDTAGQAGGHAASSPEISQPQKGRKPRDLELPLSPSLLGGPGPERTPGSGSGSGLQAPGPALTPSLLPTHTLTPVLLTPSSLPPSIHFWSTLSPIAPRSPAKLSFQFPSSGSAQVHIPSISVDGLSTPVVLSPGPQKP
The procedure, abridged: (§1)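 Each value of binding signal is a hexamer's read frequency for a factor divided by the same hexamer's frequency in the tag-only sample. Barcoded, bead-captured GST fusions of human transcription factors made in yeast were pooled with that sample and incubated with 200 nmole of a random double-stranded 16-mer DNA library in Tris/NaCl/DTT/glycerol buffer at room temperature for 30 min. Washing, 0.1% formaldehyde crosslinking, proximity ligation, PCR and Illumina NextSeq500 sequencing followed.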

The target in another experiment is T2, GABPA (Homo sapiens, UniProt Q06546 1-454).
T2 sequence: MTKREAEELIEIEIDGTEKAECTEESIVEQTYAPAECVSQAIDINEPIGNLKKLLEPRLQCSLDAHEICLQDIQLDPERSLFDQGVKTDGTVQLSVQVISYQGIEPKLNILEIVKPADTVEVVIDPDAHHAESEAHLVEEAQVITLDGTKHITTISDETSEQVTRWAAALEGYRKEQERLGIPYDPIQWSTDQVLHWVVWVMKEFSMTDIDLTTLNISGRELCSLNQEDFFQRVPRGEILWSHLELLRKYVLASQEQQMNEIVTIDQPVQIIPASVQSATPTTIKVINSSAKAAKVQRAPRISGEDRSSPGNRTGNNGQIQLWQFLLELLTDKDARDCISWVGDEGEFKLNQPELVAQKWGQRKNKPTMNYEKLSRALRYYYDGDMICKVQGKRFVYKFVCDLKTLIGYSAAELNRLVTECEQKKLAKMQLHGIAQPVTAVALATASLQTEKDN
The procedure, abridged: as §1

For another experiment, the target named is ELF1 (Homo sapiens, UniProt P32519 1-619). In a few lines:
as §1

In the next experiment the target is T3, EHF (Homo sapiens, UniProt Q9NZC4 1-300).
T3 sequence: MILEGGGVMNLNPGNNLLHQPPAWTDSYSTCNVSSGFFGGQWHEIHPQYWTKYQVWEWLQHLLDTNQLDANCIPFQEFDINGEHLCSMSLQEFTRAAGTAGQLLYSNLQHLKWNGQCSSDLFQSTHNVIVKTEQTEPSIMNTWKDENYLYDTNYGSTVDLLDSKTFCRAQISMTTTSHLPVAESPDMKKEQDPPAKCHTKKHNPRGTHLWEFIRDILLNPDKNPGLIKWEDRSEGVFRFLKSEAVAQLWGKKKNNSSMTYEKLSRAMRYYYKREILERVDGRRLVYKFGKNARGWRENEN
In a few lines: as §1

The next experiment deals with SPIB (Homo sapiens, UniProt Q01892 1-262). In a few lines:
as §1

The next experiment addresses ETV5 (Homo sapiens, UniProt P41161 1-510). In a few lines: as §1
For another experiment, the target named is T4, SPIC (Homo sapiens, UniProt Q8N5J4 1-248).
T4 sequence: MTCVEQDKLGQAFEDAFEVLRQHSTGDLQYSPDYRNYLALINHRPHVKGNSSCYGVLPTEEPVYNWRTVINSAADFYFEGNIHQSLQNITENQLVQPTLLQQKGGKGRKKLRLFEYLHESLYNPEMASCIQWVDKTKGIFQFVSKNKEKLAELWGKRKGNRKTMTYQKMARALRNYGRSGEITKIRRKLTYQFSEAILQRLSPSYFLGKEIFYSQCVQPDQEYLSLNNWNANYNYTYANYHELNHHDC
The procedure, abridged: as §1

The next experiment has as its target ELF4 (Homo sapiens, UniProt Q99607 1-663). In a few lines:
as §1

Another experiment has as its target T5, ELK4 (Homo sapiens, UniProt P28324-2 1-405).
T5 sequence: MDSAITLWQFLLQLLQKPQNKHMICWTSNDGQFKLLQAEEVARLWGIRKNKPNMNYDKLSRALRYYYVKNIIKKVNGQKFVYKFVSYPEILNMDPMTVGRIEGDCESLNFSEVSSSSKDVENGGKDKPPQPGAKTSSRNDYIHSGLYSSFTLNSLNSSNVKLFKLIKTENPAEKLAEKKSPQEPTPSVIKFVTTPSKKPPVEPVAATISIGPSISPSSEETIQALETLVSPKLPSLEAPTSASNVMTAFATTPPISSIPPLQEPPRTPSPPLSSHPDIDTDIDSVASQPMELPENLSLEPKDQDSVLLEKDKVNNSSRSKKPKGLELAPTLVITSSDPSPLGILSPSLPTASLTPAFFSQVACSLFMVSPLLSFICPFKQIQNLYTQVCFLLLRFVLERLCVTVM
The procedure, abridged:
as §1

The target in the next experiment is T6, ELF3 (Homo sapiens, UniProt P78545 1-371).
T6 sequence: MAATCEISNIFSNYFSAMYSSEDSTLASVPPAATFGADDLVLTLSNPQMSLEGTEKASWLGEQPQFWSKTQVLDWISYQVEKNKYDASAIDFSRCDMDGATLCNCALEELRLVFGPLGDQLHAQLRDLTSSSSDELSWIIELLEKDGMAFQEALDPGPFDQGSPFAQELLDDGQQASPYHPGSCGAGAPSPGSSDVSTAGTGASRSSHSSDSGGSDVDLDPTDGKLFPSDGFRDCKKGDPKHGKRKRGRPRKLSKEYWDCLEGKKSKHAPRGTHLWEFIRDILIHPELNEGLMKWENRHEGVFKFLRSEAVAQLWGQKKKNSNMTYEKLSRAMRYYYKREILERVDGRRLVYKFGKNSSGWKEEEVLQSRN
The procedure, abridged:
as §1

In another experiment the target is ETV1 (Homo sapiens, UniProt P50549 1-477). The procedure, abridged:
as §1

Another experiment concerns the target T7, ETV3L (Homo sapiens, UniProt Q6ZN32 1-361).
T7 sequence: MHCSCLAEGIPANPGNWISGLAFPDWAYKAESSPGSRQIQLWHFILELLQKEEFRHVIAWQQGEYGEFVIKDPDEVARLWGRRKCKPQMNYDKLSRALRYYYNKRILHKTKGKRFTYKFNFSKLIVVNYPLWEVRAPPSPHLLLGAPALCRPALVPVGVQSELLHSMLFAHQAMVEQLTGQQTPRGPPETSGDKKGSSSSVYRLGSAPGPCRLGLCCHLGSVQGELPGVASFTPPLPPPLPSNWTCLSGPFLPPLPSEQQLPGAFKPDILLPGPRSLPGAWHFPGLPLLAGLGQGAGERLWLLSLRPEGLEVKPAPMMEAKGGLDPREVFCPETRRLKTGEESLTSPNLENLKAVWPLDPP
The procedure, abridged:
as §1

A further experiment concerns the target T8, ETS2 (Homo sapiens, UniProt P15036 1-469).
T8 sequence: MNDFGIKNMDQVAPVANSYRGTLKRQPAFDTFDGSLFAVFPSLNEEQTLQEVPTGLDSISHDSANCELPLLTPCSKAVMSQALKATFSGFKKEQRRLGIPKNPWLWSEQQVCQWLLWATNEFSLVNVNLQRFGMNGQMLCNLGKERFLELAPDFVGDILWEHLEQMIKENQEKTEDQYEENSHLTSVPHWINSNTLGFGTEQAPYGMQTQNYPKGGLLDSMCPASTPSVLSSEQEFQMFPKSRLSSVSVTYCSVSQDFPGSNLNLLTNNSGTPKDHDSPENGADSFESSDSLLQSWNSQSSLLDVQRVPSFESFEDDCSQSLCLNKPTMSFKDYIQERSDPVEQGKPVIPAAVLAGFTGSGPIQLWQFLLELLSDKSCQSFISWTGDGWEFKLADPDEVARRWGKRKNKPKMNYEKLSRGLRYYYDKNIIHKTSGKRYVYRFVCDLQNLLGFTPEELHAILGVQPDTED
In a few lines: as §1

The target of a further experiment is T9, SPDEF (Homo sapiens, UniProt O95238 1-335).
T9 sequence: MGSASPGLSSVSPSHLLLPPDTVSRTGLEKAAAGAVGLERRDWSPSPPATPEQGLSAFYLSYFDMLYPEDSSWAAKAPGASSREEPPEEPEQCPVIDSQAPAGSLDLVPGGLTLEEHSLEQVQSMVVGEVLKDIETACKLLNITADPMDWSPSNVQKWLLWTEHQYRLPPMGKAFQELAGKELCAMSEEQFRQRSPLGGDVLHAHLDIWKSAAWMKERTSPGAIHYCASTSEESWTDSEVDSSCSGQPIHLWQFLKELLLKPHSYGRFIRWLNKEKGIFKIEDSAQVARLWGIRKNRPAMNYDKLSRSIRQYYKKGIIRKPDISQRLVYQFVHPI
In a few lines:
as §1

Another experiment has as its target T10, ETV7 (Homo sapiens, UniProt Q9Y603 1-341).
T10 sequence: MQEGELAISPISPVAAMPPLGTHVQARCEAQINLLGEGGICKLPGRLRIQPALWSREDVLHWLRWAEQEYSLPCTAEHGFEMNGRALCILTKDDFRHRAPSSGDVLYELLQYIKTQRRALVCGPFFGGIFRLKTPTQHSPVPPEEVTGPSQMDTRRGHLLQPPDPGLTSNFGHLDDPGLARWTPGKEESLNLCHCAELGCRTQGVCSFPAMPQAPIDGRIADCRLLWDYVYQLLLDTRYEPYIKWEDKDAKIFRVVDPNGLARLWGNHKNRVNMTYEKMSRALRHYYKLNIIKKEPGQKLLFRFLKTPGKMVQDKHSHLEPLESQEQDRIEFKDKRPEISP
The procedure, abridged:
as §1

Another experiment concerns the target T11, ETV3 (Homo sapiens, UniProt P41162-2 1-143).
T11 sequence: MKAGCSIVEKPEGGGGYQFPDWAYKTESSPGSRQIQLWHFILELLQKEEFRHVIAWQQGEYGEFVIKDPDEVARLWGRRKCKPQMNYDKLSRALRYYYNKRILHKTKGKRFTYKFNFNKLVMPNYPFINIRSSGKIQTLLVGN
The procedure, abridged: as §1

In another experiment the target is ETV6 (Homo sapiens, UniProt P41212 1-452). The procedure, abridged: as §1
Sequence of ETV6 (P41212 whole entry): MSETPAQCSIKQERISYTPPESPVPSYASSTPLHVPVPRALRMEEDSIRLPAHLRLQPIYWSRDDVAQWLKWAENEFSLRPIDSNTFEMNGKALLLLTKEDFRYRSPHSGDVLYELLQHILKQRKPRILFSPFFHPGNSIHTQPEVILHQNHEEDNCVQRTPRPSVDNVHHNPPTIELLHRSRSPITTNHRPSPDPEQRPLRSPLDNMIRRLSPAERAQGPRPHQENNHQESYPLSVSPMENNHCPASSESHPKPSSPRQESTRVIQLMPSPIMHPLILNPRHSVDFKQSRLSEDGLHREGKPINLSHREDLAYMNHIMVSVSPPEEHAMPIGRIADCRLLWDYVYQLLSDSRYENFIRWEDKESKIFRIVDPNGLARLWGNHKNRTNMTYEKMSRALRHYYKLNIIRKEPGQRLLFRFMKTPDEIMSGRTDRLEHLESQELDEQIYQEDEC
A further experiment concerns the target SPI1 (Homo sapiens, UniProt P17947 1-270). In a few lines:
as §1

Sequence of ETV5 (P41161 whole entry): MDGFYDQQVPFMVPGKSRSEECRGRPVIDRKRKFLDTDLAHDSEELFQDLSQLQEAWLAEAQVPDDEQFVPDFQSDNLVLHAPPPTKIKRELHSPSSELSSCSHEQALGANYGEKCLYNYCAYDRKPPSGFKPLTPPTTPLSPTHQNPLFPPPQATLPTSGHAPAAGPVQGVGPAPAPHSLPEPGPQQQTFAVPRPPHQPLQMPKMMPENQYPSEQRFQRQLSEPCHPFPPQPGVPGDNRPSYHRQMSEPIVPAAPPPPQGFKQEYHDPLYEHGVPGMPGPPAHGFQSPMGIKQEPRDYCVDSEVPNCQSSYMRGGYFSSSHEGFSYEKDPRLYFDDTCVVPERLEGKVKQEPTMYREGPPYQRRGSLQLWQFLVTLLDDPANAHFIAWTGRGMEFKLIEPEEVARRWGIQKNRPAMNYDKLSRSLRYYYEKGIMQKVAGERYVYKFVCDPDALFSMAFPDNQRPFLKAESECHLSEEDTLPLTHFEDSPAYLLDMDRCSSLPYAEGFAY
Sequence of ELF1 (P32519 whole entry): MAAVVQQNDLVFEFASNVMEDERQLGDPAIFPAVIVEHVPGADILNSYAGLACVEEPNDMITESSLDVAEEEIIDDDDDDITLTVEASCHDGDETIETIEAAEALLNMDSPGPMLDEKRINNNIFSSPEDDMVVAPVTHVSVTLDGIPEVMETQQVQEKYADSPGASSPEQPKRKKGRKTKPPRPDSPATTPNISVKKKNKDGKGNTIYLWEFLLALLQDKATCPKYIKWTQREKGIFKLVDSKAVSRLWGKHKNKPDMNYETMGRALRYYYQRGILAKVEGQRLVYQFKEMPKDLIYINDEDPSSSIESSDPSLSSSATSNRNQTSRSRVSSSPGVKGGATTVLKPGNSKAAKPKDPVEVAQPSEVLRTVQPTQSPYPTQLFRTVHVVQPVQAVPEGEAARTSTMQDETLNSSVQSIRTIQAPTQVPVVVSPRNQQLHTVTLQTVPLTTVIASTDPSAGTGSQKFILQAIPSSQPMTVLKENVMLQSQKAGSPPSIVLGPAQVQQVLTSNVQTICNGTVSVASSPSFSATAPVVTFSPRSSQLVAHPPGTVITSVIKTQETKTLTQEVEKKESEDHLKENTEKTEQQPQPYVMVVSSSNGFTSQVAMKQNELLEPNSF
Sequence of ETV1 (P50549 whole entry): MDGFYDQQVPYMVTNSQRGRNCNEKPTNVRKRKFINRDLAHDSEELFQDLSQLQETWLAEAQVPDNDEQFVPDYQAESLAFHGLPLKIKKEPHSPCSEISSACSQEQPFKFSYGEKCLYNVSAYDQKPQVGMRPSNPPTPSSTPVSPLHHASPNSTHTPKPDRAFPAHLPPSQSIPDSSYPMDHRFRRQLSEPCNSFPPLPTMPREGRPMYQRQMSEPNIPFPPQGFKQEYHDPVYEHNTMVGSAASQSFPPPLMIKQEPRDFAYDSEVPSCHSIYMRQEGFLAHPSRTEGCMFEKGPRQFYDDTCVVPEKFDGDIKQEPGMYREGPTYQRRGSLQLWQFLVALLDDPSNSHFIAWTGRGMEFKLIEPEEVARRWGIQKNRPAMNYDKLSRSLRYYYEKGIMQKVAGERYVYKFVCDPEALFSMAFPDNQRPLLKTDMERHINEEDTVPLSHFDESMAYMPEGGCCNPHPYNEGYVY
Sequence of ELF4 (Q99607 whole entry): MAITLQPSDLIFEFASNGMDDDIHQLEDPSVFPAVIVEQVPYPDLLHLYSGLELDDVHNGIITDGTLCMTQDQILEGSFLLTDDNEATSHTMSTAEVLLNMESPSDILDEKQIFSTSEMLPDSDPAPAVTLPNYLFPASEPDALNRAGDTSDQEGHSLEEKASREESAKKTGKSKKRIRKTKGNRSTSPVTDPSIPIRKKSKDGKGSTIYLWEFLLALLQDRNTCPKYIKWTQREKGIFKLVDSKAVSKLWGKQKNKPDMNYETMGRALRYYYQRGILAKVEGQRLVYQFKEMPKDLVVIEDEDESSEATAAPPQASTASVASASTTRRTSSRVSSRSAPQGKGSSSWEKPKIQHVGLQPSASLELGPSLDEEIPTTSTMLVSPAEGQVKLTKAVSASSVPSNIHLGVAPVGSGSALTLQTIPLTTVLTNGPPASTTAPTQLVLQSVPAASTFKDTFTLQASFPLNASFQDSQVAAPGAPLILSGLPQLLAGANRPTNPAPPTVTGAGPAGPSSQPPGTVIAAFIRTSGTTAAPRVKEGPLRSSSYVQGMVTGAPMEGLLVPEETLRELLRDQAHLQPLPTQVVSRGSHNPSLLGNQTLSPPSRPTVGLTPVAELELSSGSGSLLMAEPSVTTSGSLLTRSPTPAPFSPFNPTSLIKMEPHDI
Sequence of SPIB (Q01892 whole entry): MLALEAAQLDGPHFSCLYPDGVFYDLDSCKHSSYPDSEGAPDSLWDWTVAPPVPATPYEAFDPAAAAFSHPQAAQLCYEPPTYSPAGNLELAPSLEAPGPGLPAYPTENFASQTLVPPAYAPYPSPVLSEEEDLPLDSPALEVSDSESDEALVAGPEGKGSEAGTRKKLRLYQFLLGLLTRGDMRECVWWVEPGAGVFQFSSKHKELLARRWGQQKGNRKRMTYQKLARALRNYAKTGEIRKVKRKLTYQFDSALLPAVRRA

On to ACACGG, for which the binding signal was 1.03 fold enrichment (6-mer frequency, TF over GST control) with ELK1; 1.05 fold enrichment (6-mer frequency, TF over GST control) in the experiment with GABPA; 1.06 fold enrichment (6-mer frequency, TF over GST control) with ELF1; 1.05 fold enrichment (6-mer frequency, TF over GST control) with EHF; 1.1 fold enrichment (6-mer frequency, TF over GST control) with SPIB; 1.04 fold enrichment (6-mer frequency, TF over GST control) with ETV5. For the same sequence, the binding signal in the experiment with SPIC is 1.06 fold enrichment (6-mer frequency, TF over GST control); in the experiment with ELF4, 1.05 fold enrichment (6-mer frequency, TF over GST control); with ELK4 it was 1.07 fold enrichment (6-mer frequency, TF over GST control); with ELF3 it was 1.06 fold enrichment (6-mer frequency, TF over GST control); with ETV1 it was 1.1 fold enrichment (6-mer frequency, TF over GST control); with ETV3L, 1.06 fold enrichment (6-mer frequency, TF over GST control). Besides, the binding signal with ETS2 is 1.08 fold enrichment (6-mer frequency, TF over GST control); with SPDEF, 1.17 fold enrichment (6-mer frequency, TF over GST control); in the experiment with ETV7, 1.03 fold enrichment (6-mer frequency, TF over GST control); in the experiment with ETV3 it was 1.13 fold enrichment (6-mer frequency, TF over GST control); with ETV6 it was 1.06 fold enrichment (6-mer frequency, TF over GST control).
As to GCGAAA, the binding signal in the experiment with SPI1 is 1.02 fold enrichment (6-mer frequency, TF over GST control); with ETV5 it was 1.01 fold enrichment (6-mer frequency, TF over GST control); with ETV7, 1.04 fold enrichment (6-mer frequency, TF over GST control).
